Only some compounds are listed: those with a hit (about 3.5% of all), similar ones and a draw of the others.
FBA Mtb inh: inhibitors of M. tuberculosis fructose-bisphosphate aldolase. P9WQA3. purified M. tuberculosis FBA, fluorescence read-out. inhibition, % at 1 µM. 2.3% of 360,000 active; in the data active = inhibition above about 27%
UGM FP inh: inhibitors of M. tuberculosis UDP-galactopyranose mutase; purified UGM, fluorescence polarization probe displacement; P9WIQ1; inhibition, % at 10 µM; 0.06% of 320,000 active; in the data active = inhibition above about 10%, passing the limit was not always enough
Rv3671c protease: Rv3671c (M. tuberculosis) protease inhibition; 0.048% of 320,000 active; inhibition, % at 5.96 µM; in the data active = inhibition above about 38%;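 also: extracellular domain of Rv3671c used as enzyme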
Target sequence (P9WHR9 whole entry, looked up, the tested form may be a part): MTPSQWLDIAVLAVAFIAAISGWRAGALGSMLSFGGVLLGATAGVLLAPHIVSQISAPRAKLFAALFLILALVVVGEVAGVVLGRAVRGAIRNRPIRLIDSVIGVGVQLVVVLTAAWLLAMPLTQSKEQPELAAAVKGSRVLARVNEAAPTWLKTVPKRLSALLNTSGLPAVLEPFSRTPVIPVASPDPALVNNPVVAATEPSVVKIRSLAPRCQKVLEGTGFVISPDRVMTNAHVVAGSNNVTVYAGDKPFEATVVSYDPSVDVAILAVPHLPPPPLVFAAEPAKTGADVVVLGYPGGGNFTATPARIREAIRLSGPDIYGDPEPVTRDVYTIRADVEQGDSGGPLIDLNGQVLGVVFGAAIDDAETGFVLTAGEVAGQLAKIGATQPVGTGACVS
FadD28 FP inh: inhibitors of Mycobacterium tuberculosis FadD28 bisubstrate binding. FadD28 bisubstrate probe binding, fluorescence polarization. inhibition, % at 12.5 µM. 0.22% of 360,000 active; in the data active = inhibition above about 8.5%, passing the limit was not always enough
GDH-TPI counter: counter-screen for M. tuberculosis FBA inhibitors: GDH-TPI coupled enzymes; GDH-TPI coupled enzyme counterscreen, NADH absorbance; inhibition, % at 4.8 µM; 1.2% of 360,000 active; AID 588335; in the data active = inhibition above about 30%
Mtb hypoxia inh: reduces hypoxia-regulated biosensor signal in M. tuberculosis; M. tuberculosis hypoxia-regulated fluorescent reporter, fluorescence; fluorescence inhibition, % (test concentration not listed); 0.1% of 300,000 active; in the data active = fluorescence inhibition mostly above about 23%, no sharp cut-off; inactive = mostly below about 17%
A number is an active result.

CC1CN(C(=O)c2cc3c(=O)n4ccccc4nc3s2)CC(C)O1 (stereo not given) was read as FBA Mtb inh 196, UGM FP inh inactive, Rv3671c protease inactive, FadD28 FP inh inactive, GDH-TPI counter 34 and Mtb hypoxia inh inactive.
Cc1ccc(/C=N\Nc2nc3ccc(Cl)cc3[nH]2)o1 was read as FBA Mtb inh inactive, UGM FP inh inactive, Rv3671c protease inactive, FadD28 FP inh inactive and GDH-TPI counter 44.8.
Screening COc1ccc(-c2cn3ccccc3n2)cc1 returned FBA Mtb inh 114, UGM FP inh inactive, Rv3671c protease inactive, FadD28 FP inh inactive, GDH-TPI counter inactive and Mtb hypoxia inh inactive.
`COCCn1c(C)cc(/C=C2\NC(=S)N(C)C2=O)c1C` gave FBA Mtb inh inactive, UGM FP inh inactive, Rv3671c protease inactive, FadD28 FP inh inactive, GDH-TPI counter 36 and Mtb hypoxia inh inactive.
Screening COc1cc(C=c2sc3n(c2=O)C(c2ccccc2)C(c2ccccc2)=NN=3)ccc1O (stereo not given) returned Mtb hypoxia inh inactive.
`CCCc1cc(=O)oc2c(CNc3ccc(OCC)cc3)c(O)ccc12` gave FBA Mtb inh 165, UGM FP inh inactive, Rv3671c protease inactive, FadD28 FP inh inactive, GDH-TPI counter inactive and Mtb hypoxia inh inactive.
CC(=O)C1CCC2C3C=CC4=CC(=O)CC[C@@]4(C)C3CC[C@]12C (stereo not given in full) was read as Mtb hypoxia inh inactive.
`COc1ccc(C2CC(c3ccccc3)=NN2C(=O)c2ccc(F)cc2)cc1` (stereo not given) gave FBA Mtb inh inactive, UGM FP inh inactive, Rv3671c protease inactive, FadD28 FP inh inactive, GDH-TPI counter inactive and Mtb hypoxia inh inactive.
Screening COc1ccc(C(=O)/C=C/N(C)C)cc1 returned FBA Mtb inh inactive, UGM FP inh inactive, Rv3671c protease inactive, FadD28 FP inh inactive, GDH-TPI counter 45 and Mtb hypoxia inh inactive.
Screening Cc1ccc(C2C3C(=O)N(c4ccccc4)C(=O)C3[C@]3(C)C(=O)N(CC4CC4)CC(=O)N23)o1 (stereo not given in full) returned Mtb hypoxia inh inactive.
CC(C)(C)C1C=C(C(=O)N2CCOCC2)OC(OCCCCO)C1 (stereo not given) was read as Mtb hypoxia inh inactive.
`CC1=CN2C(=NC(=O)CC2(C)C(=O)N(CC(=O)NC2CCCC2)c2cc(C)cc(C)c2)C=C1` (stereo not given) gave FBA Mtb inh 144, UGM FP inh inactive, Rv3671c protease inactive, FadD28 FP inh inactive, GDH-TPI counter inactive and Mtb hypoxia inh inactive.
For C=CCCC(Cc1ccc(F)cc1)C(=O)OCC(Cc1c[nH]c2ccccc12)NC(=O)C(CC=C)CC(=O)NCCO (stereo not given) the results were Mtb hypoxia inh inactive.
Screening CCCOc1ccc(-c2c(C(=O)NN=C(C)c3ccncc3)nnn2-c2nonc2N)cc1 returned Mtb hypoxia inh inactive.
Screening COc1ccc(C2=CC(=O)CC(c3ccc(OC)c(OC)c3)C2)cn1 (stereo not given) returned Mtb hypoxia inh inactive.
For NC(=S)N/N=C/C=C/c1ccccc1 the results were FBA Mtb inh inactive, UGM FP inh inactive, Rv3671c protease inactive, FadD28 FP inh inactive and GDH-TPI counter 38.
For N/C(=N\N=C\c1ccc(O)cc1O)N[N+](=O)[O-] the results were FBA Mtb inh inactive, UGM FP inh inactive, Rv3671c protease inactive, FadD28 FP inh inactive and GDH-TPI counter 36.
For CC=C(C)C(=O)OC1c2cc(OC)c(OC)c(OC)c2-c2c(cc3c(c2OC)OCO3)CC(C)[C@]1(C)O (stereo not given in full) the results were Mtb hypoxia inh inactive.
`O=C1NC(=O)N(c2ccc3c(c2)OCO3)C(=O)C1=Cc1ccc(N2CCCC2)o1` gave Mtb hypoxia inh 40.
For C[N+](C)(C)c1ccc(/C=N/Nc2nc(Cl)c(C#N)c(Cl)c2Cl)cc1 the results were FBA Mtb inh inactive, UGM FP inh inactive, Rv3671c protease inactive, FadD28 FP inh inactive and GDH-TPI counter 38.
O=C(NNC(=O)c1cc2cc3ccccc3nc2s1)c1ccc(F)cc1 was read as FBA Mtb inh inactive, UGM FP inh inactive, Rv3671c protease inactive, FadD28 FP inh inactive and GDH-TPI counter 33.6.
Screening CCN(CC)c1ccc2cc(NC(=O)CCC(=O)O)c(=O)oc2c1 returned FBA Mtb inh 31.4, UGM FP inh inactive, Rv3671c protease inactive, FadD28 FP inh inactive, GDH-TPI counter inactive and Mtb hypoxia inh inactive.
`COc1cc(/C=N/NC(=O)c2sc(N)c(C#N)c2C)ccc1O` gave FBA Mtb inh inactive, UGM FP inh inactive, Rv3671c protease inactive, FadD28 FP inh inactive and GDH-TPI counter 61.
For O=C1C(=O)N(c2ccc(O)cc2)C(c2ccccc2[N+](=O)[O-])/C1=C(\O)c1ccccc1 (stereo not given) the results were FBA Mtb inh inactive, UGM FP inh inactive, Rv3671c protease inactive, FadD28 FP inh inactive, GDH-TPI counter 36 and Mtb hypoxia inh inactive.
For CCOC(=O)CNC(=O)c1ccc(C)cc1 the results were FBA Mtb inh inactive, UGM FP inh inactive, Rv3671c protease inactive, FadD28 FP inh inactive and GDH-TPI counter inactive.
CCOc1ccccc1C=NNc1cnn(Cc2ccccc2)c(=O)c1Cl was read as Mtb hypoxia inh inactive.
`COCCn1c(=NC(=O)c2ccc(S(=O)(=O)N3CCOCC3)cc2)sc2cc(S(N)(=O)=O)ccc21` gave FBA Mtb inh inactive, UGM FP inh inactive, Rv3671c protease inactive, FadD28 FP inh inactive, GDH-TPI counter 32.8 and Mtb hypoxia inh inactive.
Screening N#Cc1nc(-c2cccs2)oc1N1CCN(c2ccccc2)CC1 returned FBA Mtb inh inactive, UGM FP inh inactive, Rv3671c protease inactive, FadD28 FP inh inactive, GDH-TPI counter inactive and Mtb hypoxia inh inactive.
COc1cc(/C=C2/C(=O)NN(c3ccc(Cl)cc3)C2=O)cc(OC)c1O was read as FBA Mtb inh inactive, UGM FP inh inactive, Rv3671c protease inactive, FadD28 FP inh 8.9, GDH-TPI counter inactive and Mtb hypoxia inh inactive.
For CC1(C)Cc2c(c(N3CCOCC3)nc3sc(-c4ccc(C(=O)O)o4)c(N)c23)CO1 the results were FBA Mtb inh 69, UGM FP inh inactive, Rv3671c protease inactive, FadD28 FP inh inactive and GDH-TPI counter 37.
Screening O=C(NCc1ccc(F)cc1)c1cnccn1 returned FBA Mtb inh inactive, UGM FP inh inactive, Rv3671c protease inactive, FadD28 FP inh inactive, GDH-TPI counter inactive and Mtb hypoxia inh inactive.
`Nc1c(S(=O)(=O)c2ccccc2)c2nc3ccccc3nc2n1C1CC1` gave FBA Mtb inh inactive, UGM FP inh inactive, Rv3671c protease inactive, FadD28 FP inh inactive, GDH-TPI counter inactive and Mtb hypoxia inh inactive.
`CC[n+]1c(-c2ccccc2)c2cc(N)ccc2c2ccc(N)cc21` gave FBA Mtb inh inactive, FadD28 FP inh 15 and GDH-TPI counter inactive.
For CSc1ccc(/C=N/Nc2cccc(C(=O)O)c2)cc1 the results were FBA Mtb inh inactive, FadD28 FP inh 13 and GDH-TPI counter inactive.
Screening N#Cc1cc(-c2ccccc2)nc(NN)n1 returned FBA Mtb inh inactive, UGM FP inh inactive, Rv3671c protease inactive, FadD28 FP inh inactive, GDH-TPI counter 32.0 and Mtb hypoxia inh inactive.

Screening results as filed in PubChem BioAssay.
